Assay outcomes: PubChem BioAssay, National Center for Advancing Translational Sciences (NCATS)
KCNH2 3.1 block: qHTS for Inhibitors of KCHN2 3.1: Mutant qHTS | Potassium voltage-gated channel subfamily H member 2, brain isoform KCNH2 3.1 (human) | U2OS KCNH2 3.1, thallium flux FluxOr; hits give low values | activity change, % (tested at about 1.8 µM) | 340,000 compounds, 0.95% hits | AID 720553, 2013;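 active = maximum activity change below -70%; inconclusive = maximum activity change from -70% to -50%; inactive = maximum activity change above -50%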;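 also: thallium influx rate constant from kinetic fluorescence after stimulation buffer; % is scaled to controls: 0 for no effect and ±100 for the full control effect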
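Channel expression came from 3.1 mutant virus (1.77 x 10^8 /mL) applied to suspended U2OS cells for 4 h. Flux was tracked with FluxOr dye plus Red40 quencher, and kinetic rate constants normalized to controls.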
MCF10A rerep: A quantitative high throughput screen for small molecules that induce DNA re-replication in MCF 10a normal breast cells; Potency, µM (highest dose often 46.1 µM), for inactives: at the highest dose activity, positive = re-replication, actives largely listed as activators; MCF 10A DNA re-replication, Hoechst nuclear intensity, 48 h; 350,000 compounds, 2.9% hits; AID 624296, 2012; also: potency is read from the fitted curve at half-maximal effect; % of control where 0% means no effect; nearly all actives have a fitted effect of over 50% in size
KB-V1 MDR tox: qHTS assay for MDR1-selective chemotherapeutics: Primary screen using the drug-selected MDR subline cells KB-V1. KB-V1 MDR cells viability, CellTiter-Glo, 72 h. AID 1347076, 2019. 400,000 compounds, 3.4% hits. Potency, µM (doses to about 46.1 µM), hits mostly cytotoxic; also: potency is read from the fitted curve at half-maximal effect; % is scaled to controls: 0 for no effect and ±100 for the full control effect; nearly all actives have a fitted effect of over 60% in size
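Compound-treated KB-V1 multidrug-resistant cells, 72 h, 37 degrees C; viability by CellTiter-Glo. Fitted qHTS curves give the values.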
KB-3-1 tox: qHTS assay for MDR1-selective chemotherapeutics: Primary screen using the parental adenocarcinoma cell KB-3-1 | 400,000 compounds, 1.4% hits | Potency, µM (doses to about 46.1 µM), most hits filed as cytotoxic | KB-3-1 viability, CellTiter-Glo ATP luminescence, 72 h; also: potency is read from the fitted curve at half-maximal effect; % is scaled to controls: 0 for no effect and ±100 for the full control effect; nearly all actives have a fitted effect of over 60% in size
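Viability of parental KB-3-1 cells, measured by CellTiter-Glo luminescence, followed a 72 h incubation at 37 °C with pinned compounds in phenol-red-free DMEM containing 10% FBS.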
SW480 rereplic: A quantitative high throughput screen for small molecules that induce DNA re-replication in SW480 colon adenocarcinoma cells | SW480 DNA re-replication, Hoechst DNA content imaging, 48 h | Potency, µM (titrated, usually from 46.1 µM), for the others: at the top dose re-replication activation, hits mostly activators | 340,000 compounds, 1.8% hits | AID 624297, 2012; also: potency is read from the fitted curve at half-maximal effect; % of control where 0% means no effect; nearly all actives have a fitted effect of over 55% in size
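Compounds, transferred as 23 nL by pin tool, were incubated with cells for 48 hr; DNA content per nucleus was then quantified by Hoechst staining and fluorescence plate imaging.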
KCNH2 WT inh: qHTS for Inhibitors of KCHN2 3.1: Wildtype qHTS; activity change, % at 1.84 µM; Voltage-gated inwardly rectifying potassium channel KCNH2 (Homo sapiens), Q12809; 340,000 compounds, 0.37% hits; AID 720551, 2013; U2OS, BacMam KCNH2, thallium flux FluxOr; hits give low values;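 active = maximum activity change below -70%; inconclusive = maximum activity change between -70% and -50%; inactive = maximum activity change above -50%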; also: % is scaled to controls: 0 for no effect and ±100 for the full control effect
Target sequence (Q12809 whole entry, looked up): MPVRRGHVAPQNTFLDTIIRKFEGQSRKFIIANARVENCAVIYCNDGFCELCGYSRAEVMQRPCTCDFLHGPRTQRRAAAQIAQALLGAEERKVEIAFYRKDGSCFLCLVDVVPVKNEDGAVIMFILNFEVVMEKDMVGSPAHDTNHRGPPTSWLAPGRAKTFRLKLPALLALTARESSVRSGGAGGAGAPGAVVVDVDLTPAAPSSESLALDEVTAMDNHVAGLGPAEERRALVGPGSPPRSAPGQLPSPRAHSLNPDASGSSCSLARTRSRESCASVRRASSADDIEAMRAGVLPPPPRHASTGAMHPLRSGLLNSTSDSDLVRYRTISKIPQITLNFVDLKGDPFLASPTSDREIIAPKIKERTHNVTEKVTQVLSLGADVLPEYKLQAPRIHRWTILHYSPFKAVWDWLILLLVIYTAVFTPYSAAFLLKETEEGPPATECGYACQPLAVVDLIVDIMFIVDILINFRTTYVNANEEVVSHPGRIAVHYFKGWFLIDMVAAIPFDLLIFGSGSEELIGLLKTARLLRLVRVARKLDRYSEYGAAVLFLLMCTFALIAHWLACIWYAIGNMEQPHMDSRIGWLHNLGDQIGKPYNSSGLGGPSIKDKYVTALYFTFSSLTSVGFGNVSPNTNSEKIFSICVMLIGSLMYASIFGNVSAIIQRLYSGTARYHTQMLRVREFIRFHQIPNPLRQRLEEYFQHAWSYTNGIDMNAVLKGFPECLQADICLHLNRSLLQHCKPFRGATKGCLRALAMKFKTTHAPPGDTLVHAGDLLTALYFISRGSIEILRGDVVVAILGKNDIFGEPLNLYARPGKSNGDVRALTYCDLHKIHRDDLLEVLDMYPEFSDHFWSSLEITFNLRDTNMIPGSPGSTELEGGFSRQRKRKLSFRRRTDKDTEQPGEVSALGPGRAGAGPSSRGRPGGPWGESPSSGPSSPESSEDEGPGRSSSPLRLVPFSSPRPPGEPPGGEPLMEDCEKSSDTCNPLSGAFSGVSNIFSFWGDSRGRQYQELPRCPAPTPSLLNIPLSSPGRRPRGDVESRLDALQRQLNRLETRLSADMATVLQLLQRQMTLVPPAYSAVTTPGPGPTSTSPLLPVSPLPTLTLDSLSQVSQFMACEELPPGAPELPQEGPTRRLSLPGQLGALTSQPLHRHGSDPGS
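U2OS cells transduced with wild-type KCNH2 virus are loaded with FluxOr dye for 45 min, and thallium flux is measured in kinetic reads before and after stimulation buffer. Rate constants are normalized to DMSO controls.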
Active calls of the source: *; i = inactive; ? = inconclusive; nt = no result shown; ! = not confirmed by another sample; [ ] = another dose, or the depositor's remark. Only some compounds are listed: those with a hit (about 7.6% of all), similar ones and a draw of the others. Unless noted, calls follow the shape of the dose curve; as a rule, active = well fitted curve in the direction sought with a large enough effect; inconclusive = small, poorly fitted or top-dose-only effect, or another doubt; inactive = no such curve, though single readings can be large; an effect the other way counts as inactive or inconclusive.

SMILES	KCNH2 3.1 block	MCF10A rerep	KB-V1 MDR tox	KB-3-1 tox	SW480 rereplic	KCNH2 WT inh
CCCC(=O)Nc1c2c(nn1-c1ccccc1)CSC2	-114*	4%	i	i	-34%	7
O=S(=O)(NC1CCCCC1N1CCN(c2ccc(F)cc2)CC1)c1ccccc1 (stereo not drawn)	-81*	26µM*	i	i	3%	27
CCOc1ccc(CN2C(=O)c3ccccc3Sc3ccc(C(=O)NCCCN4CCOCC4)cc32)cc1	-2	21µM*	?	18µM*!	?	-26
Cc1ccc2nc(-c3ccc(NC(=O)CN4C(=O)NC(C)(c5ccc(OC(F)F)cc5)C4=O)cc3)sc2c1 (stereo not drawn)	?	?	i	?	?	7
O=C(Cn1cncn1)NCc1cccc(C(F)(F)F)c1	-15	0.65µM*	i	i	-28%	3
COc1ccc2c(c1)sc(N)[n+]2Cc1cc(C)cc2cccnc12	-77*	4.6µM*	4.6µM*	4.6µM*	8.2µM*	16
CC(C(=O)NN=C(c1ccccc1)c1ccccc1)N1CCOCC1 (stereo not drawn)	-31	-3%	i	i	-19%	nt
Clc1ccc(N/N=C/c2cccnc2)cc1	-8	?	i	i	11%	-7
Cc1c(C(=O)NCc2ccccc2C(F)(F)F)sc(=O)n1Cc1ccc(S(=O)(=O)N(C)C)cc1	nt	nt	8.2µM*	?	nt	nt
N#C/C(=C\c1ccc(Sc2ccccc2)o1)c1nc2ccccc2[nH]1	?	9%	i	i	5%	16
CCCCCCCCCCCC(=O)OCC(O)C1OCC(O)C1O (stereo not drawn)	nt	4%	nt	nt	1%	nt
CCc1cc(C(=O)N(CC)CC(=O)Nc2ccc(OC)cc2)sc1C	5	?	18µM*	i	9%	-8
COc1ccc(NC(=S)N(CCCN2CCCC2)Cc2cccn2Cc2ccc(Cl)cc2)cc1Cl	3	21µM*	18µM*	i	23µM*	8
CC1(C)CC(=O)C2=C(C1)OC(N)=C(C#N)C2C1CC=CCC1 (stereo not drawn)	5	0%	16µM*	i	0%	10
O=C(COC(=O)c1cccc(S(=O)(=O)NCc2ccccc2)c1)c1ccccc1	-84*	4%	i	i	-3%	7
O=C(N/C(=C/C=C/c1ccccc1)C(=O)N1CCCCC1)c1ccc([N+](=O)[O-])cc1	-35	0.58µM*	i	i	-30%	19
CCOC(=O)N1CCC(N2CCCC(C(=O)c3cccc(OC(C)C)c3)C2)CC1 (stereo not drawn)	-80*	13%	i	i	-13%	0
COc1ccc([N+](=O)[O-])cc1COc1cc(C)cc2oc(=O)cc(-c3ccccc3)c12	-12	12µM*	6.5µM*	21µM*	?	-1
COc1ccc(OC)c(CCNC(=O)CS(=O)(=O)Cc2nc(-c3ccccc3C)oc2C)c1	-4	6%	6.5µM*	?	-3%	-3
Cc1ccc(NC(=O)c2ccco2)cc1C	8	-24%	i	i	-32%	-4
CCn1nc(C(=O)OCC(=O)c2ccc(F)cc2)c2ccccc2c1=O	-26	2%	i	i	-4%	7
COc1ccccc1NC(=S)N1CCN(Cc2ccccc2)CC1	7	-2%	15µM*	?	7%	0
Cc1cccc2cc(C3CC(c4cccs4)=NN3S(C)(=O)=O)c(Cl)nc12 (stereo not drawn)	-6	16%	?	i	-10%	-4
COCCN1C=C(C(=O)OC)C(c2ccccc2C(F)(F)F)C(C(=O)OC)=C1	-1	16µM*	i	i	18µM*	3
O=C(NCc1ccco1)c1ccc(Cn2c(SCc3ccccc3)nc3cccnc32)cc1	nt	nt	i	i	nt	nt
SMILES	KCNH2 3.1 block	MCF10A rerep	KB-V1 MDR tox	KB-3-1 tox	SW480 rereplic	KCNH2 WT inh
Cc1cc(C)n(-c2cc(C(C)(C)C)nc3c(-c4ccc(Cl)cc4)cnn23)n1	-7	23µM*	i	i	?	-7
CCN1CCc2c(sc(NC(=O)c3ccc(S(=O)(=O)N(CCOC)CCOC)cc3)c2C(N)=O)C1	nt	nt	i	i	nt	nt
O=C(NCC1CCCO1)c1cc(S(=O)(=O)N2CCOCC2)ccc1Cl (stereo not drawn)	13	-3%	i	i	1%	-5
CCC(C)(C)C1CCc2[nH]nc(C(=O)O)c2C1 (stereo not drawn)	nt	18%	i	i	-4%	nt
CCOc1ccc(-n2c(SCc3ccccc3)nc3c([nH]c4ccccc43)c2=O)cc1	nt	nt	i	i	nt	nt
CCOc1ccccc1OCCNC1CCCC1	-3	?	i	i	23µM*	nt
CN(Cc1nc2ccccc2c(=O)[nH]1)C(=O)c1ccccc1OCc1ccc(Cl)cc1	16	0%	i	i	0%	-11
CC(C)c1ccc(CN2CCC2(C)C(=O)Nc2ccc3c(c2)OCO3)cc1 (stereo not drawn)	nt	nt	?	16µM*	nt	nt
NS(=O)(=O)c1ccc(NC(=O)c2cc(-c3cc(Cl)ccc3O)n[nH]2)cc1	4	1%	i	i	2%	-1
COc1ccc(C(=O)NC(c2ccc(OC)c(OC)c2)c2cc(Cl)c3cccnc3c2O)cc1 (stereo not drawn)	nt	nt	i	i	nt	nt
O=C(c1ccccc1)N1CCN(c2ccc([N+](=O)[O-])c(NCC3CCCO3)c2)CC1 (stereo not drawn)	2	?	?	i	8%	11
CC(=O)NC(c1ccc(C(C)C)cc1)c1ccc2cccnc2c1O (stereo not drawn)	-7	?	?	0.65µM*	0.82µM*	-4
